31 molecules from ChEMBL document CHEMBL1157539, “Thousands of chemical starting points for antimalarial lead identification” (Nature, 2010) can be followed below.

Common to all, as to format: functional
Assay [1] deals with Plasmodium falciparum. The assay is described as follows: GSK_TCMDC: Inhibition of Plasmodium falciparum 3D7 in whole red blood cells, using parasite LDH activity as an index of growth. Test compounds present at 2uM.
In assay [2] the test system is Plasmodium falciparum. As to the kind of experiment: GSK_TCMDC: Inhibition of Plasmodium falciparum Dd2 in whole red blood cells, using parasite LDH activity as an index of growth. Test compounds present at 2uM.
In a further assay the test system is HepG2. As to the kind of experiment: GSK_TCMDC: Percent inhibition of human HepG2 cell line. Test compounds present at 10uM.

By Inhibition is commonly meant the drop in the measured response relative to a control, in per cent. A lower Inhibition goes with a response near the control. As to `COc1cc(C)ccc1N1CCN(CCCCNC(=O)c2ccc(NC(=O)c3ccc(Cl)cc3)cc2)CC1`, the Inhibition is given as 99% in the assay on Plasmodium falciparum [1], 31% with Plasmodium falciparum [2] and 30% in the assay with HepG2.

On to `COc1cccc(-c2ccc3c(-c4cccc(NC(C)=O)c4)cnc(N)c3c2)c1.O=CO`, for which the values for the Inhibition in the assay with Plasmodium falciparum [1], in the assay on Plasmodium falciparum [2] and in the assay on HepG2 were 99%, 83% and 71%, respectively.

Regarding `CCN(CC(C)O)C(=O)c1ccc(-c2cccc(-c3nc4cccc(C)c4[nH]3)c2)cc1` (stereo not drawn), the results for the Inhibition in the assay with Plasmodium falciparum [1], with Plasmodium falciparum [2] and with HepG2 were 100%, 32% and 28%, respectively.

Turning to `Cc1cc(NC(=O)CCN2CCN(c3cccc(Cl)c3Cl)CC2)ccc1N1CCN(C(C)C)CC1.Cl`, the Inhibition with Plasmodium falciparum [1] is on record as 99%; in the assay with Plasmodium falciparum [2], 8%; in the assay with HepG2, 82%.

As to `O=C(/C=C/c1ccc(Cl)c(Cl)c1)NCCCCCN1CCCC(CNS(=O)(=O)c2ccc(F)cc2)C1` (stereo not drawn), the results for the Inhibition with Plasmodium falciparum [1], in the assay on Plasmodium falciparum [2] and in the assay with HepG2 were 91%, 7% and 56%, respectively.

In the case of `Cc1cccc(N2CCN(C3CCC(NC(=O)c4cc5ccccc5[nH]4)CC3)CC2)c1C` (stereo not drawn), the Inhibition with Plasmodium falciparum [1] stood at 100%; with Plasmodium falciparum [2], 21%; in the assay with HepG2, 49%.

With `CC(C)(C)c1ccc(S(=O)(=O)Nc2ccccc2N2CCOCC2)cc1`, the Inhibition in the assay with Plasmodium falciparum [1] came to 90%; with Plasmodium falciparum [2], 60%; in the assay on HepG2 it was 11%.

In the case of `CO/C(=C\C=C\c1cc2cc(Cl)c(Cl)cc2[nH]1)C(=O)NCCCN1CCN(c2ccc(OC)cc2)CC1`, the results for the Inhibition in the assay with Plasmodium falciparum [1], with Plasmodium falciparum [2] and in the assay on HepG2 were 99%, 44% and 40%, respectively.

As to `CN1CCN(Cc2nc(-c3ccc4c(Nc5ccc(F)c(O)c5)ccnc4c3)cs2)CC1`, the Inhibition stood at 100% in the assay on Plasmodium falciparum [1], 100% in the assay on Plasmodium falciparum [2] and 0% with HepG2.

Take `COc1ccc(-c2ccc(NC(=O)c3ccc(C#N)cc3)cc2)cc1CN(C)CCO.O=C(O)C(F)(F)F`: the Inhibition in the assay with Plasmodium falciparum [1] is recorded as 99%; with Plasmodium falciparum [2], 44%; in the assay with HepG2 it was 41%.

Turning to `Cl.NCC1(c2nc(-c3ccc(Cl)c(O)c3)c(-c3ccncc3)[nH]2)CCCCC1`, the results for the Inhibition in the assay on Plasmodium falciparum [1], with Plasmodium falciparum [2] and with HepG2 were 98%, 98% and 48%, respectively.

Regarding `Nc1nc(N)c2c(Cl)c(CNc3cccc(C(=O)O)c3)ccc2n1`, the Inhibition in the assay on Plasmodium falciparum [1] was determined as 93%; in the assay on Plasmodium falciparum [2], 97%; in the assay on HepG2, 69%.

Regarding `O=C(C=Cc1ccc(Cl)c(Cl)c1)NCCCCCN1CCCC(CCCNC(=O)c2cccs2)C1` (stereo not drawn), the Inhibition was 89% in the assay on Plasmodium falciparum [1], 0% in the assay with Plasmodium falciparum [2] and 24% with HepG2.

For the molecule `O=C(/C=C/c1ccc(Cl)c(Cl)c1)N1CCN(C(=O)Nc2ccc(C(F)(F)F)cc2)CC1`, the Inhibition with Plasmodium falciparum [1] is recorded as 98%; in the assay on Plasmodium falciparum [2], 100%; with HepG2, 47%.

For `Cl.Cn1c(=N)n(CC(=O)N2CCc3ccc(Cl)cc3C2Cc2ccc(Cl)c(Cl)c2)c2ccccc21` (stereo not drawn), the Inhibition in the assay with Plasmodium falciparum [1] stood at 100%; in the assay with Plasmodium falciparum [2], 52%; in the assay on HepG2 it was 99%.

For `Cc1cccn2c(=O)c3cc(C(=O)NC4CCCCC4)c(=N)n(CCCn4ccnc4)c3nc12`, the Inhibition with Plasmodium falciparum [1] is 100%; in the assay with Plasmodium falciparum [2] it was 8%; in the assay on HepG2, 1%.

In the case of `C[C@H](Cc1ccc(C[C@@H](C)NC[C@H](O)c2cccc(Cl)c2)cc1)NC[C@H](O)COc1ccccc1.Cl`, the Inhibition in the assay on Plasmodium falciparum [1] came out at 96%; with Plasmodium falciparum [2], 60%; with HepG2, 99%.

With `CCOC(=O)c1ccc(NC(=O)Nc2cccc(-c3ccc(-c4nc5ccccc5[nH]4)cc3)c2)cc1`, the Inhibition is given as 100% in the assay on Plasmodium falciparum [1], 86% in the assay on Plasmodium falciparum [2] and 54% with HepG2.

In the case of `O=C(NC1CCN(c2ccnc3cc(Cl)ccc23)C1)c1ccc(F)cc1F.O=C(O)C(F)(F)F` (stereo not drawn), the Inhibition is on record as 100% in the assay with Plasmodium falciparum [1], 100% with Plasmodium falciparum [2] and 31% in the assay on HepG2.

For `CCC(CC)CN1C(=O)C(C)(c2ccccc2)N=C1N.O=C(O)C(F)(F)F` (stereo not drawn), the figures for the Inhibition in the assay with Plasmodium falciparum [1], in the assay with Plasmodium falciparum [2] and in the assay with HepG2 were 84%, 11% and 1%, respectively.

For the molecule `CCCNCc1ccc(-c2ccc(CN(CCOC)C(=O)CCC(=O)c3ccc(OC)c(F)c3)cc2)nc1.O=C(O)C(F)(F)F`, the Inhibition in the assay on Plasmodium falciparum [1] turned out to be 100%; with Plasmodium falciparum [2] it was 47%; in the assay on HepG2 it was 13%.

Consider `COc1ccc(C(=O)Nc2ccc3nc(N4CCCCC4)cc(C)c3c2)cc1[N+](=O)[O-]`, for which the values for the Inhibition with Plasmodium falciparum [1], in the assay with Plasmodium falciparum [2] and in the assay with HepG2 were 96%, 7% and 17%, respectively.

Take `Cc1cc(-c2cc(Cl)ccc2Cl)no1`: the results for the Inhibition in the assay on Plasmodium falciparum [1], with Plasmodium falciparum [2] and in the assay with HepG2 were 96%, 97% and 36%, respectively.

Regarding `COc1ccc(CNC(=O)NC2CCN(c3ccnc(Nc4cc(OC)c(OC)c(OC)c4)n3)C2)cc1` (stereo not drawn), the Inhibition with Plasmodium falciparum [1] was found to be 91%; in the assay on Plasmodium falciparum [2] it was 90%; with HepG2, 0%.

Consider `Nc1ncc(-c2cn[nH]c2)cc1-c1nc2ccc(F)cc2[nH]1`, for which the Inhibition in the assay on Plasmodium falciparum [1] is listed as 100%; in the assay with Plasmodium falciparum [2], 53%; in the assay on HepG2 it was 38%.

For `COc1ccc(NC(=O)CSc2nc(-c3ccccc3Cl)ns2)cc1`, the figures for the Inhibition in the assay on Plasmodium falciparum [1], in the assay on Plasmodium falciparum [2] and in the assay on HepG2 were 96%, 75% and 11%, respectively.

`CC(C)c1ccc(NC(=O)c2ccc(C(=O)NC3CCN(Cc4ccccc4)CC3)cc2)cc1.O=C(O)C(F)(F)F`: the Inhibition stood at 88% in the assay on Plasmodium falciparum [1], 7% with Plasmodium falciparum [2] and 30% in the assay on HepG2.

With `NC(=O)c1cccc(C(=O)Nc2cccc(-c3cccc(-c4nc5cc(C(F)(F)F)ccc5[nH]4)c3)c2)c1`, the Inhibition in the assay with Plasmodium falciparum [1] is 100%; in the assay on Plasmodium falciparum [2] it was 85%; with HepG2, 71%.

Turning to `Cc1ccc(-c2ccn(Cc3cccc(OCc4ccccc4)c3)n2)cn1.Cc1ccc(-c2ccnn2Cc2cccc(OCc3ccccc3)c2)cn1`, the Inhibition in the assay with Plasmodium falciparum [1] was 82%; in the assay on Plasmodium falciparum [2], 64%; in the assay with HepG2 it was 0%.

As to `COc1ccc(NC(=O)[C@H](CC(C)C)Nc2cc(C)nc(Nc3ccccc3)n2)cc1.O=C(O)C(F)(F)F`, the Inhibition with Plasmodium falciparum [1] turned out to be 100%; in the assay with Plasmodium falciparum [2] it was 92%; in the assay with HepG2 it was 25%.

`O=C(Nc1cccc(CN2CCCN(Cc3ccc(O)cc3)CC2)c1)c1cccc(F)c1.O=C(O)C(F)(F)F`: the Inhibition in the assay with Plasmodium falciparum [1] was 92%; with Plasmodium falciparum [2], 4%; in the assay on HepG2 it was 22%.
